# Data: PubChem BioAssay AID1347043 (National Center for Advancing Translational Sciences (NCATS), 2019)
# In all, about 76,000 compounds went through this assay and about 1,900 (2.5%) were called active. Where a call stands in place of a potency, no number is given. Another 5% or so got no clear call; they are omitted. Calls come from the whole dose curve; as a rule, active = well fitted inhibition curve with a large enough effect; inconclusive = small, poorly fitted or top-dose-only effect; inactive = flat fitted curve, though single readings scatter. Only a selection was taken, and actives are over-represented in it overall.
# Biological target: Luciferin 4-monooxygenase (Photinus pyralis) (UniProt P08659)
# Sequence (P08659 whole entry, looked up): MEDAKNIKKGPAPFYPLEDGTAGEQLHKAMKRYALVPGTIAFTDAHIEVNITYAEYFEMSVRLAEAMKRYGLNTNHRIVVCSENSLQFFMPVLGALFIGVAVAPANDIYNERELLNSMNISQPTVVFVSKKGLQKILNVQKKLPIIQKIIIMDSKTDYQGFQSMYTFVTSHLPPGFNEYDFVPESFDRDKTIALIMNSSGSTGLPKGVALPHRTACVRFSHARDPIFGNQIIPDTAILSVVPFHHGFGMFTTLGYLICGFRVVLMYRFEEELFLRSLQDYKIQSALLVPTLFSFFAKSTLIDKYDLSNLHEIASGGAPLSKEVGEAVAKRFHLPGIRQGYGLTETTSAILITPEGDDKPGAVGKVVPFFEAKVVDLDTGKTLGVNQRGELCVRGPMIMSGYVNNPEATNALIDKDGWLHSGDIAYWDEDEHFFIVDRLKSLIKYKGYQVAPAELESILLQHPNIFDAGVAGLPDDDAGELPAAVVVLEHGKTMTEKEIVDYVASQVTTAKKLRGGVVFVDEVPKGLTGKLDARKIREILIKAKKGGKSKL
# Test: Firefly luciferase inhibition profiling of diverse chemical library using quantitative high-throughput screening; note: nearly all actives have a fitted effect of over 65% in size
# Conditions: purified P. pyralis luciferase, luminescence, biochemical; series mostly up to 115 µM
# Summary of the method: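 Luminescence read by CCD imaging after purified firefly luciferase (10nM final) was added to substrate buffer holding 10uM D-luciferin and 10uM ATP, pH 7.5, pre-dosed with compound.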
# Potency is the fitted concentration of half-maximal effect.
row,SMILES,Potency
1,O=C(NCc1c[nH]c2ncccc12)c1ccccn1,inactive
2,CCOc1ccccc1-c1noc(-c2nnn3c2COC(c2ccc(Cl)cc2)C3)n1 (stereo not given),inactive
3,CC(C)(C)c1ccnc(N[C@H]2CO[C@H]3[C@@H]2OC[C@@H]3NC(=O)CC2(CC(=O)O)CCCC2)n1,inactive
4,O=C1c2cnc(-c3ccc(O)c(F)c3)nc2OCCN1Cc1ccccc1,22.4 µM (active)
5,O=C(C[C@@H]1CCNC[C@@H]1Cc1cc(CSc2ccccc2)on1)NCc1ccc2c(c1)OCO2,inactive
6,O=C(NC1CC1)[C@@H]1C[C@H](Oc2cccnc2)CN1C(=O)C1CCC1,inactive
7,Cc1ccc(CN2CCc3nc(C)nc(-c4ccc(O)cc4)c3C2)cc1,inactive
8,Cc1ccc(C(=O)Nc2ccc3ncnc(N4CCCCC4)c3c2)s1,inactive
9,COCc1nc(C2CC(NC(=O)c3cc(-c4ccsc4)n[nH]3)C2)cc(=O)[nH]1 (stereo not given),28.2 µM (active)
10,Cc1cccc(C(=O)N2C[C@@H](F)C[C@H]2C(=O)N2CCCCC2)c1,inactive
11,O=C(NC1CCCN(c2cc(-c3ccc(Cl)cc3)[nH]n2)C1)c1ccncc1 (stereo not given),12.6 µM (active)
12,CC(C)Cn1cncc1CNC(=O)c1ccc2nc(-c3ccc(F)cc3)cn2c1,35.5 µM (active)
13,COc1ccc(CC(=O)NC[C@@H]2C=C(C)[C@H](Cc3nc4ccncc4[nH]3)C[C@H]2C(C)C)cc1,inactive
14,Cc1cccnc1NC(=O)C1c2ccccc2C(=O)N(C2CCCC2)C12CCCC2 (stereo not given),inactive
15,COc1ccc(CN2CCC3(CC2)CC(=O)c2ccc(Cl)cc2O3)cc1,inactive
16,CCC(CC)N1CCN(C(=O)c2ccc3c(c2)N(S(C)(=O)=O)CC3)CC1,35.5 µM (active)
17,Cc1cccc(S(=O)(=O)N2CCc3c(C(=O)NC(C)C)cccc32)c1,inactive
18,O=C(Nc1ccccc1)c1nc2c(o1)CCN(Cc1cccc(Cl)c1)CC2,1.58 µM (active)
19,CCc1noc(-c2cccn3c(CNC(=O)c4ccncc4)nnc23)n1,inactive
20,Cc1ccc(NC(=O)Nc2ccc(C)n(CC(=O)NCCN3CCCC3)c2=O)cc1,14.1 µM (active)
21,CN(C)CCN(C)c1ccc(-c2nc(-c3ccccc3F)no2)cn1,15.8 µM (active)
22,CCOc1ccc(C(=O)N2CCC(Cc3nc(C(C)C)no3)CC2)cc1,inactive
23,COCCn1c(CO)nnc1C1CC(NC(=O)c2sc(C)nc2C)C1 (stereo not given),inactive
24,COc1cccc(-c2cc(C(=O)NCc3cc(C)on3)c3c(c2)N(C)CCO3)c1OC,inactive
25,CC(C)C(=O)N1CCCC(c2nc(-c3ccccc3)no2)CCNC(=O)CC1 (stereo not given),inactive
26,O=C(CC1CCCC1)N1CCC(c2nc(C3CCOCC3)no2)CC1,inactive
27,CN1C(=O)C(CC(=O)N2CCC(C#N)CC2)(Cc2ccccc2)c2ccccc21 (stereo not given),inactive
28,O=C([C@@H]1C[C@H](F)CN1C(=O)c1ccccc1OC(F)(F)F)N1CCCCC1,inactive

row,SMILES,Potency
1,O=C(CCc1ccccc1)NCCn1cccc1-c1nc(-c2ccc3c(c2)OCO3)no1,50.1 µM (active)
2,Fc1ccc(CNC[C@H]2Cn3c(-c4ccc5c(c4)OCCO5)cnc3CO2)cc1,inactive
3,CSc1ccc(CNC(=O)c2noc(-c3ccc(C)cc3)n2)cc1,inactive
4,COc1ccc(CN2C[C@H]3CN(Cc4ccc(NC(C)=O)cc4)CCN3C2=O)cc1,inactive
5,O=C(NC1CCN(Cc2ccc(F)c(F)c2)CC1)c1ccc2nccn2c1,inactive
6,CC(C)Oc1cccc(-c2nc(C(=O)NCc3ccc(F)cc3)cs2)c1,inactive
7,COc1cc(=O)n2c(c1C(=O)Nc1cc(C)ccc1C)CCCC2,inactive
8,O=C(Cn1cccc1-c1nc(-c2ccc(F)cc2)no1)Nc1cc(F)cc(F)c1,inactive
9,N#Cc1ccc(CN2CCc3nc(C(=O)N4CCOCC4)oc3CC2)cc1,inactive
10,CC(c1cccc(-c2cnc(C(=O)O)cn2)c1)N1CCCC1 (stereo not given),inactive
11,CSCc1ccc(C(=O)N[C@H]2[C@@H]3CCO[C@@H]3[C@@H]2C2CCCC2)o1,inactive
12,Cc1ccc(CS(=O)(=O)N2CCC(C3CCNC3)CC2)cc1C (stereo not given),inactive
13,Cc1cccc(CN2C[C@@H]3C(=O)N(Cc4ccc5c(c4)OCO5)C(=O)[C@@H]3C2)c1,inactive
14,C[S+](=O)([O-])CCn1ncc2cc(OCc3cccc(-c4ccccc4)c3)ccc21,14.1 µM (active)
15,COc1ccc(F)cc1-c1ncc2c(n1)OCCN(CC1CC1)C2=O,inactive
16,CCOc1ccc(Nc2ncncc2-c2nc(-c3ccccc3)no2)cc1,inactive
17,O=C(O)[C@@H]1CN(C(=O)NC2CCCC2)C[C@H]1c1ccccn1,inactive
18,O=C(NC1CCCN(c2cc(-c3ccc(Cl)cc3)[nH]n2)C1)c1ccccc1F (stereo not given),inactive
19,COc1ccc(-c2nc3ccncc3[nH]2)cc1,31.6 µM (active)
20,O=C(NCC1CC1)c1nc2c(o1)CCN(Cc1cccc(F)c1F)CC2,inactive
21,CC(=O)Nc1cccc(-c2nnc3n2CCCC3)c1,inactive
22,CCCCc1nc2cc(C(=O)N3CCCC3c3cc(C(C)C)on3)ccc2o1 (stereo not given),inactive
23,COc1cccc(CC(=O)N2CCCn3nc(C)c(-c4ccccc4OCc4ccccc4)c32)c1,inactive
24,CCn1nccc1C(=O)N1CCCC1c1cc(C)no1 (stereo not given),inactive
25,CC(=O)N1CCc2ccc(C(=O)N3CCCCCC3)cc21,inactive
26,CN(C)C(C(=O)N1CCC(OCc2cccnc2)CC1)c1cccc(F)c1 (stereo not given),inactive
27,Cc1ccc(-c2cn3c(n2)CO[C@@H](CNS(=O)(=O)c2cccs2)C3)cc1,inactive
